The source of these data is paper PMC7862700, “An all-to-all approach to the identification of sequence-specific readers for epigenetic DNA modifications on cytosine”.

Common to all, as to assay: DAPPL (digital affinity profiling via proximity ligation, sequencing); 10 mM Tris-HCl pH 7.5, 50 mM NaCl, 1 mM DTT, 4% glycerol, room temperature, 30 min; GST-TFs on glutathione beads, 16-mer random dsDNA library, 0.1% formaldehyde crosslink after washing; high values mean tight binding
The target of one assay is T1, FEV (Homo sapiens, UniProt Q99581 1-238).
T1 sequence: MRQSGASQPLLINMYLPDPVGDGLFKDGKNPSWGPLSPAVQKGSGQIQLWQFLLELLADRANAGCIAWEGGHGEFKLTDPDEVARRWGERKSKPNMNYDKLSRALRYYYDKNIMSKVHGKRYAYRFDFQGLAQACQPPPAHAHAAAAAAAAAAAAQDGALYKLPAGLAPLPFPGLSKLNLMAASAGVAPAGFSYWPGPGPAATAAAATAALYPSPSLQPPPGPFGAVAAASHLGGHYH
To be noted: protein: recombinant; tags: N-terminal GST; dsDNA, one strand shown. The gist of the method: (§1)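 Binding signal is given per hexamer as its read frequency for a factor divided by its frequency in the tag-only sample. GST-fused human transcription factors were expressed in yeast, captured on glutathione beads, barcoded with DNA and pooled with that sample, then incubated with 200 nmole of a 16-mer random double-stranded DNA library in Tris/NaCl/DTT/glycerol buffer for 30 min at room temperature. The pools were then washed, crosslinked, proximity-ligated, amplified by PCR and sequenced on an Illumina NextSeq500.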

The target in the next assay is ETV5 (Homo sapiens, UniProt P41161 1-510). Conditions: protein: recombinant; tags: N-terminal GST; dsDNA, one strand shown. The gist of the method:
as §1

The target in the next assay is HSF1 (Homo sapiens, UniProt Q00613 1-529). To be noted: protein: recombinant; tags: N-terminal GST; chain copies: 3; dsDNA, one strand shown. The gist of the method:
as §1

A further assay has as its target T2, SPIC (Homo sapiens, UniProt Q8N5J4 1-248).
T2 sequence: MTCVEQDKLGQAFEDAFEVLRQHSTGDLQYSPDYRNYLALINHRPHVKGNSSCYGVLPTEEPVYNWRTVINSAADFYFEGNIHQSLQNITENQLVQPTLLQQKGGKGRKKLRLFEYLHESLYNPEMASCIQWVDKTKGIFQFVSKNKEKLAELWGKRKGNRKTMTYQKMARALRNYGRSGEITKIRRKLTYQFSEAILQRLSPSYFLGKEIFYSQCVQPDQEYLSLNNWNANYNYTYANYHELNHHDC
Conditions: protein: recombinant; tags: N-terminal GST; dsDNA, one strand shown. The method in brief: as §1

In another assay the target is ELF4 (Homo sapiens, UniProt Q99607 1-663). Conditions: protein: recombinant; tags: N-terminal GST; dsDNA, one strand shown. The gist of the method: as §1
Another assay has as its target T3, ELK4 (Homo sapiens, UniProt P28324-2 1-405).
T3 sequence: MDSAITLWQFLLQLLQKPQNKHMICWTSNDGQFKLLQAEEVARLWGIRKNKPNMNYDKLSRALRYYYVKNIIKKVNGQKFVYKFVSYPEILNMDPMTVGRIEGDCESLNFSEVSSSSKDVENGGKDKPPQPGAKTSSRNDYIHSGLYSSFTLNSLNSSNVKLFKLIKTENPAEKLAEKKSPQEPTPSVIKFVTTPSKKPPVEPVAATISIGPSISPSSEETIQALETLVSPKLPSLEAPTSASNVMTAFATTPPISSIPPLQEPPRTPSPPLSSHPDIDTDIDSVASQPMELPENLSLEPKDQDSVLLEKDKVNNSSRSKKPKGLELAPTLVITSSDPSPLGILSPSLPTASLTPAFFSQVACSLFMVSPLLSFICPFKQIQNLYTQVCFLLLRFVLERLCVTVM
To be noted: protein: recombinant; tags: N-terminal GST; dsDNA, one strand shown. The gist of the method: as §1

The next assay addresses T4, ETV2 (Homo sapiens, UniProt O00321 1-342).
T4 sequence: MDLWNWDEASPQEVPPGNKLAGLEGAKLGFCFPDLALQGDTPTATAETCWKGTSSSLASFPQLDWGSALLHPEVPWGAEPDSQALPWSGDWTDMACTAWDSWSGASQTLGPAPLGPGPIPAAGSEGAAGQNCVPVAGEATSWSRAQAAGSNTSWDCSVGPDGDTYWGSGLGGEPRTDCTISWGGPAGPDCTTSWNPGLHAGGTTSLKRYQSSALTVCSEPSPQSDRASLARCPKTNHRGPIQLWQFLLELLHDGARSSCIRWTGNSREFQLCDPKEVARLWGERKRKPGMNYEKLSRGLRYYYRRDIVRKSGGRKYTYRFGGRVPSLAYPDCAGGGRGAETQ
Conditions: protein: recombinant; tags: N-terminal GST; dsDNA, one strand shown. The gist of the method: as §1

The target in a further assay is T5, ELF3 (Homo sapiens, UniProt P78545 1-371).
T5 sequence: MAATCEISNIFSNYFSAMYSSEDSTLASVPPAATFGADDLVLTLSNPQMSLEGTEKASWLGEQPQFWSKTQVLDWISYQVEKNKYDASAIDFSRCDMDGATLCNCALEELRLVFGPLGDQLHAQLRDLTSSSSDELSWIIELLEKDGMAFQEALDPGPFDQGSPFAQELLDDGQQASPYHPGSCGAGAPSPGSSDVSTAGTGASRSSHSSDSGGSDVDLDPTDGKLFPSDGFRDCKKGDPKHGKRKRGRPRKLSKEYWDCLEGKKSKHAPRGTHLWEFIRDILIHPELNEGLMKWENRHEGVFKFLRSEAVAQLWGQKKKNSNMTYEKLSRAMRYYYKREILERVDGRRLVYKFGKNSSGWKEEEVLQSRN
Conditions: protein: recombinant; tags: N-terminal GST; dsDNA, one strand shown. The gist of the method: as §1

A further assay deals with CRX (Homo sapiens, UniProt O43186 1-299). To be noted: protein: recombinant; tags: N-terminal GST; dsDNA, one strand shown. The method in brief: as §1
For a further assay, the target named is ETV1 (Homo sapiens, UniProt P50549 1-477). To be noted: protein: recombinant; tags: N-terminal GST; dsDNA, one strand shown. The gist of the method: as §1
A further assay concerns the target T6, ERF (Homo sapiens, UniProt P50548 1-548).
T6 sequence: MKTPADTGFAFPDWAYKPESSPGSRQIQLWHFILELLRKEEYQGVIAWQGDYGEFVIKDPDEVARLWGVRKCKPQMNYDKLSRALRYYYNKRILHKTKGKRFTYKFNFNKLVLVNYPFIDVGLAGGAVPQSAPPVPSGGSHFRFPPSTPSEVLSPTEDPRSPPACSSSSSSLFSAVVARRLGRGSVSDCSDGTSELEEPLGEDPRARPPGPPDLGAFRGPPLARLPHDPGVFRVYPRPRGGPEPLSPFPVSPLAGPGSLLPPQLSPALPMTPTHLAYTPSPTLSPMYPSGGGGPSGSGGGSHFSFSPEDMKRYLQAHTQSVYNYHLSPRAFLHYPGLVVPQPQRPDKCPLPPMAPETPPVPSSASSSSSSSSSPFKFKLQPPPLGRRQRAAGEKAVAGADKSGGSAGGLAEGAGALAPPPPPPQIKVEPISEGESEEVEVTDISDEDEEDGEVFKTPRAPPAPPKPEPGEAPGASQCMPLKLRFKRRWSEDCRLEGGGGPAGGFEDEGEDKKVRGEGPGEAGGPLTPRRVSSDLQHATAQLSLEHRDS
To be noted: protein: recombinant; tags: N-terminal GST; dsDNA, one strand shown. The gist of the method: as §1

The target in a further assay is T7, ETV3L (Homo sapiens, UniProt Q6ZN32 1-361).
T7 sequence: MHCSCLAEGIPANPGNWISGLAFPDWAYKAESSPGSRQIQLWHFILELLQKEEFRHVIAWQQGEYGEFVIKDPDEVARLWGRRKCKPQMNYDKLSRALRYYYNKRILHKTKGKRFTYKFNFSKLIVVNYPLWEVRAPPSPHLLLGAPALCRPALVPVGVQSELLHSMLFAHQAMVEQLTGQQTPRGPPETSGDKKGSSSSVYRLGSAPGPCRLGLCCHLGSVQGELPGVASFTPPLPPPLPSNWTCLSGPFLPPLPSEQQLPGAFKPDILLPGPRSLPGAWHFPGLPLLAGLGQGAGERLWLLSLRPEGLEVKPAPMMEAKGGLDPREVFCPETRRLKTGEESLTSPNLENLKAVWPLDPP
Conditions: protein: recombinant; tags: N-terminal GST; dsDNA, one strand shown. The gist of the method: as §1

For a further assay, the target named is T8, ETS2 (Homo sapiens, UniProt P15036 1-469).
T8 sequence: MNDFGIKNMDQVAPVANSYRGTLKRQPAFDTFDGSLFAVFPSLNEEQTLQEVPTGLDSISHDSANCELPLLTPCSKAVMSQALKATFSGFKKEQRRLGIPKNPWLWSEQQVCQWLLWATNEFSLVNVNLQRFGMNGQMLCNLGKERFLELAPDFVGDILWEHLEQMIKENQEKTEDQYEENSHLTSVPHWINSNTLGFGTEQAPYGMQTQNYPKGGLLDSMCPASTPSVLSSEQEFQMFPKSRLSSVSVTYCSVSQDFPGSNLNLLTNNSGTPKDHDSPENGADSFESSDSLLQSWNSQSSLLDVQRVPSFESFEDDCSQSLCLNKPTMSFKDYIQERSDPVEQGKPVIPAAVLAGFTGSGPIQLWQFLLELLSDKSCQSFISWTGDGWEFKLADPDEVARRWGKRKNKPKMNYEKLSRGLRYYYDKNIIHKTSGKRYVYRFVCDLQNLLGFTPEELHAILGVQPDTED
To be noted: protein: recombinant; tags: N-terminal GST; dsDNA, one strand shown. The method in brief: as §1

Another assay deals with T9, SPDEF (Homo sapiens, UniProt O95238 1-335).
T9 sequence: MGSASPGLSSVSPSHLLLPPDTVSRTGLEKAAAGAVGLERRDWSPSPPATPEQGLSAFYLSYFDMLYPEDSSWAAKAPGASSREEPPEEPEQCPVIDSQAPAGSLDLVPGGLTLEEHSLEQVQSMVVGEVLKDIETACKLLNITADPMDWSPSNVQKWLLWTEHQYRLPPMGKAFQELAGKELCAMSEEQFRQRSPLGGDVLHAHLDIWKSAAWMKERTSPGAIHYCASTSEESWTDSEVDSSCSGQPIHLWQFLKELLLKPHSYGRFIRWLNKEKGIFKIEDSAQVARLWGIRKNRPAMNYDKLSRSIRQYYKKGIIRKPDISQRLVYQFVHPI
Conditions: protein: recombinant; tags: N-terminal GST; dsDNA, one strand shown. The method in brief: as §1

Another assay addresses T10, ETV7 (Homo sapiens, UniProt Q9Y603 1-341).
T10 sequence: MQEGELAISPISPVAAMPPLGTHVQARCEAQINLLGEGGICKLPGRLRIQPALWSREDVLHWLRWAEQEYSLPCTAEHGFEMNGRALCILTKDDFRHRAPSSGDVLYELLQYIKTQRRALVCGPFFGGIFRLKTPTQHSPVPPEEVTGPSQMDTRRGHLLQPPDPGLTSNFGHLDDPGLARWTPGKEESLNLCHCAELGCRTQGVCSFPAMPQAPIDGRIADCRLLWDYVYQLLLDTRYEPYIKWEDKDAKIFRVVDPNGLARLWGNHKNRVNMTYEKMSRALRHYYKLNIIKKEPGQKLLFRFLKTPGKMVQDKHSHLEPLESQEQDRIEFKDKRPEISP
Conditions: protein: recombinant; tags: N-terminal GST; dsDNA, one strand shown. The gist of the method:
as §1

The target of another assay is T11, ELF5 (Homo sapiens, UniProt Q9UKW6-2 1-255).
T11 sequence: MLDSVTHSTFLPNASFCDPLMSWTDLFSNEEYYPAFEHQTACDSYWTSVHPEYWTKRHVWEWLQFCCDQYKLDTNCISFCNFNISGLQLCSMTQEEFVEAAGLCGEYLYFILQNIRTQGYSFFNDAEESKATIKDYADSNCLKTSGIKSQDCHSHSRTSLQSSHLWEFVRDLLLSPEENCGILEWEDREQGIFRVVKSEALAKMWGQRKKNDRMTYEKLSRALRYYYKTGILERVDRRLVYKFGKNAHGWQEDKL
Conditions: protein: recombinant; tags: N-terminal GST; dsDNA, one strand shown. The gist of the method:
as §1

For a further assay, the target named is T12, ETV3 (Homo sapiens, UniProt P41162-2 1-143).
T12 sequence: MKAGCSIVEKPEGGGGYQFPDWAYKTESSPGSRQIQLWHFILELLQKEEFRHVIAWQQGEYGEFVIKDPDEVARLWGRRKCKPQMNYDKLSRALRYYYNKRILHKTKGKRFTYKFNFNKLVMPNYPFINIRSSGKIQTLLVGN
To be noted: protein: recombinant; tags: N-terminal GST; dsDNA, one strand shown. The method in brief:
as §1

Another assay has as its target ETV6 (Homo sapiens, UniProt P41212 1-452). To be noted: protein: recombinant; tags: N-terminal GST; dsDNA, one strand shown. The gist of the method: as §1

ETV6, sequence (P41212 whole entry): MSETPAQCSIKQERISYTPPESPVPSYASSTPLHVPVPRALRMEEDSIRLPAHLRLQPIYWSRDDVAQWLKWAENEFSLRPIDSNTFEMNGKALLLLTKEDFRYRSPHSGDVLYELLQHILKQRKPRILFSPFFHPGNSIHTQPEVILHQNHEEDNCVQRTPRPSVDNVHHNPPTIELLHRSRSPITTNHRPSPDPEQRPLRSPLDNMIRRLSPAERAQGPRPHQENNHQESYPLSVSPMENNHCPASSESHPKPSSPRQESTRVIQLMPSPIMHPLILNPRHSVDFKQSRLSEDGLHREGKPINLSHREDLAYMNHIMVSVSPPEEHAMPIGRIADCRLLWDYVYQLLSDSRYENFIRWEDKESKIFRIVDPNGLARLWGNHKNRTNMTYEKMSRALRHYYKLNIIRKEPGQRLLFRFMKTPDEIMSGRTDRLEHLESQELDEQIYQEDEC
HSF1, sequence (Q00613 whole entry): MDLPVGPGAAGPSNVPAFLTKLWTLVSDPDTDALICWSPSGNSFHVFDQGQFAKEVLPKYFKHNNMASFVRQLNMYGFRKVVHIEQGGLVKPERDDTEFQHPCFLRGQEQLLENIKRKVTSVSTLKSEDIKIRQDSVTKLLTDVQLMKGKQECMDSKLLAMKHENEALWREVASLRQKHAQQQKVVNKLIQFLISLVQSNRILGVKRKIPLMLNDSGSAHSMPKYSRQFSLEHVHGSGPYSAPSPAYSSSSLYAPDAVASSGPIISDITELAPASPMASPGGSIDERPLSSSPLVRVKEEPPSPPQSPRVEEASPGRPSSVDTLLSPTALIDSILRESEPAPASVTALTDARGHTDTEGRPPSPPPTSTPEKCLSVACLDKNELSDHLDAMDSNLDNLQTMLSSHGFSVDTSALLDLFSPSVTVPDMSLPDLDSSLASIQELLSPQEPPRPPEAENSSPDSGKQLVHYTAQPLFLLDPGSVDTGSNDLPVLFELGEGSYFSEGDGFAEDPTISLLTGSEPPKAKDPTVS
CRX, sequence (O43186 whole entry): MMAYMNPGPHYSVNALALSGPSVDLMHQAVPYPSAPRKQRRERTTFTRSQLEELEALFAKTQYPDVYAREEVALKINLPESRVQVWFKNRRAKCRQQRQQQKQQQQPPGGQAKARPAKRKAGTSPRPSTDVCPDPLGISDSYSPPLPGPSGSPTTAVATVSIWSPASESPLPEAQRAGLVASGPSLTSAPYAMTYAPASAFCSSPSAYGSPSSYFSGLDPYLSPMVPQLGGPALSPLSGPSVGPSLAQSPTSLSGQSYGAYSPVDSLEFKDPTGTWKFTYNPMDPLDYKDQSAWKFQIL
ETV1, sequence (P50549 whole entry): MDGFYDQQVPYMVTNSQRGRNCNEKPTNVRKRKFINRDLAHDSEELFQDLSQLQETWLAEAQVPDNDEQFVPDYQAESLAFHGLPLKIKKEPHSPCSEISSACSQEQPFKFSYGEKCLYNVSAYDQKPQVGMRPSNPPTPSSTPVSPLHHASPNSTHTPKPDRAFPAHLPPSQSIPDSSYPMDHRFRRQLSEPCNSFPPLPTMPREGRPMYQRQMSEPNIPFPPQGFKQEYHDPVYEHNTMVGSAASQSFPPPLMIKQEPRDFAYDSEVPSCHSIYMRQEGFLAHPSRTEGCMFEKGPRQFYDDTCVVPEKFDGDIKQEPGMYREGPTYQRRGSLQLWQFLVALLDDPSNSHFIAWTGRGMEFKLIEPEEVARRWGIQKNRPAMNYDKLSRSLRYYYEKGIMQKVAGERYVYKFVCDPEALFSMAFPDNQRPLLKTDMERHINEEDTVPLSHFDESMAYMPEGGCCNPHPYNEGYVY
ETV5, sequence (P41161 whole entry): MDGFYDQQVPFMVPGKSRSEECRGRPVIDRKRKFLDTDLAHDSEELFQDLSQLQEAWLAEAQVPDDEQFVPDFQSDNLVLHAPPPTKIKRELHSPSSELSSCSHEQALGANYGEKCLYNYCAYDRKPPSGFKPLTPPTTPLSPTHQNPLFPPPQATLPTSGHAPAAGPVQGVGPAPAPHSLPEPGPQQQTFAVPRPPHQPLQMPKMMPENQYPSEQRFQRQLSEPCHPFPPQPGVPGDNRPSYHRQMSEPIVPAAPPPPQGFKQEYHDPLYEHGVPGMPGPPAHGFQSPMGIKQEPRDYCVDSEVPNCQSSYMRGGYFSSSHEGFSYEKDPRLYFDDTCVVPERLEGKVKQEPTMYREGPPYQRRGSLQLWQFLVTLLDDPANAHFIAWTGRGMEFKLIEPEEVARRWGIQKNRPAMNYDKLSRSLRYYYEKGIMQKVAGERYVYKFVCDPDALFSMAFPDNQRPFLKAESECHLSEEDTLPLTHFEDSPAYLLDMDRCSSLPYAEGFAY
ELF4, sequence (Q99607 whole entry): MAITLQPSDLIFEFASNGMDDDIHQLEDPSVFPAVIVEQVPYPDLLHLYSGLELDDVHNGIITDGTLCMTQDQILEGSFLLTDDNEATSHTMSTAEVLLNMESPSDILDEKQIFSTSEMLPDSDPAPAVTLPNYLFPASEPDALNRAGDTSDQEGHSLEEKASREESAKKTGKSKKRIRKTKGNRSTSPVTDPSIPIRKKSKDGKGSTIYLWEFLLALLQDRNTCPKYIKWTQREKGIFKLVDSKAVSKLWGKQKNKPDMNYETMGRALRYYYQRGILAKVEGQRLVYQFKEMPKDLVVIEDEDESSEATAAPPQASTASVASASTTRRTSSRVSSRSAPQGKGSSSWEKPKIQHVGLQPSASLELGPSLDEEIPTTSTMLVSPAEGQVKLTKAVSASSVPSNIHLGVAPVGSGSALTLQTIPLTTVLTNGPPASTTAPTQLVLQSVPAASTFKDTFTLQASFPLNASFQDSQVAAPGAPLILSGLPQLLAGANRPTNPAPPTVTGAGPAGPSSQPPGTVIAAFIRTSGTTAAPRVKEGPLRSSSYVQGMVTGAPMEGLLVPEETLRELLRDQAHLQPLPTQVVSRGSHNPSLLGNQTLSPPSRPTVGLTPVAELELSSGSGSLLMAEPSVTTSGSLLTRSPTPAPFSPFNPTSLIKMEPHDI

For ATACCT, the binding signal with FEV is 1.04 fold enrichment (6-mer frequency, TF over GST control); in the assay with ETV5 it was 1.01 fold enrichment (6-mer frequency, TF over GST control); in the assay with HSF1 it was 1.01 fold enrichment (6-mer frequency, TF over GST control); in the assay with SPIC, 1.11 fold enrichment (6-mer frequency, TF over GST control); with ELF4 it was 1.1 fold enrichment (6-mer frequency, TF over GST control); with ELK4, 1.1 fold enrichment (6-mer frequency, TF over GST control). In addition, the binding signal in the assay with ETV2 is 1.09 fold enrichment (6-mer frequency, TF over GST control); with ELF3, 1.08 fold enrichment (6-mer frequency, TF over GST control); in the assay with CRX it was 1.12 fold enrichment (6-mer frequency, TF over GST control); with ETV1, 1.15 fold enrichment (6-mer frequency, TF over GST control); with ERF, 1.12 fold enrichment (6-mer frequency, TF over GST control); in the assay with ETV3L, 1.09 fold enrichment (6-mer frequency, TF over GST control). Moreover, the binding signal in the assay with ETS2 is 1.16 fold enrichment (6-mer frequency, TF over GST control); with SPDEF, 1.04 fold enrichment (6-mer frequency, TF over GST control); in the assay with ETV7, 1.18 fold enrichment (6-mer frequency, TF over GST control); with ELF5, 1.04 fold enrichment (6-mer frequency, TF over GST control); in the assay with ETV3 it was 1.11 fold enrichment (6-mer frequency, TF over GST control); in the assay with ETV6, 1.07 fold enrichment (6-mer frequency, TF over GST control).
